Measured values: ChEMBL document CHEMBL1961873, “Compounds: GSK PKIS; Assays: Nanosyn kinase panel” (2012)

Key:
[1] = target: T1, Ephrin type-B receptor 2 (Homo sapiens) (UniProt P29323); conditions: at 1 µM
T1 sequence (whole entry): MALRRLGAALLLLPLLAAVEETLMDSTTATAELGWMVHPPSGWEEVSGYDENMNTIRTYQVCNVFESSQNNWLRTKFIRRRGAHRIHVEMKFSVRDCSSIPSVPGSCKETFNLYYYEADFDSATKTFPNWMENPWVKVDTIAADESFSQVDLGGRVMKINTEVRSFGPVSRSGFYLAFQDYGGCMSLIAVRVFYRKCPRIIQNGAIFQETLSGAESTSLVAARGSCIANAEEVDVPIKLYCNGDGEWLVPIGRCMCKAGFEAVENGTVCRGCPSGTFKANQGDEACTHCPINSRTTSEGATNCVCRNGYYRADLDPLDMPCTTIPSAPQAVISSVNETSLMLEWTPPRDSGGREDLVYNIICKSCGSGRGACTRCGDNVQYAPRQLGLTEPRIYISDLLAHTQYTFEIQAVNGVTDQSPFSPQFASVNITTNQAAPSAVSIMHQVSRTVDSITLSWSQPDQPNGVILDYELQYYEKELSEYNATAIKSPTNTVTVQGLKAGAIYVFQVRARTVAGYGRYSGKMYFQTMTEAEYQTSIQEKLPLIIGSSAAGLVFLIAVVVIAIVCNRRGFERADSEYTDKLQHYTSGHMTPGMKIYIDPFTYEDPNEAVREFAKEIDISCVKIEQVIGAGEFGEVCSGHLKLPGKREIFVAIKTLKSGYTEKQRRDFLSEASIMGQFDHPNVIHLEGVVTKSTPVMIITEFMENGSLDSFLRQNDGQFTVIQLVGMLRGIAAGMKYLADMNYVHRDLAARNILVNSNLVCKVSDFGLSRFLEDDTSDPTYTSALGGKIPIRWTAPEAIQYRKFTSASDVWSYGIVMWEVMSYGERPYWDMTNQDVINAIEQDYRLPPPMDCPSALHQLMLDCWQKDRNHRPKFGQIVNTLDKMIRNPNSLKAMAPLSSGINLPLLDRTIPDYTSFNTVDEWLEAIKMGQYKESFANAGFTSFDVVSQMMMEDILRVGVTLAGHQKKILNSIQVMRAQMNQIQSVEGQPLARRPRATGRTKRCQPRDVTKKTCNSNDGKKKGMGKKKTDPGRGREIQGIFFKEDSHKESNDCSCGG

[2] = target: T2, Ephrin type-B receptor 3 (Homo sapiens) (UniProt P54753); conditions: at 0.1 µM
T2 sequence (whole entry): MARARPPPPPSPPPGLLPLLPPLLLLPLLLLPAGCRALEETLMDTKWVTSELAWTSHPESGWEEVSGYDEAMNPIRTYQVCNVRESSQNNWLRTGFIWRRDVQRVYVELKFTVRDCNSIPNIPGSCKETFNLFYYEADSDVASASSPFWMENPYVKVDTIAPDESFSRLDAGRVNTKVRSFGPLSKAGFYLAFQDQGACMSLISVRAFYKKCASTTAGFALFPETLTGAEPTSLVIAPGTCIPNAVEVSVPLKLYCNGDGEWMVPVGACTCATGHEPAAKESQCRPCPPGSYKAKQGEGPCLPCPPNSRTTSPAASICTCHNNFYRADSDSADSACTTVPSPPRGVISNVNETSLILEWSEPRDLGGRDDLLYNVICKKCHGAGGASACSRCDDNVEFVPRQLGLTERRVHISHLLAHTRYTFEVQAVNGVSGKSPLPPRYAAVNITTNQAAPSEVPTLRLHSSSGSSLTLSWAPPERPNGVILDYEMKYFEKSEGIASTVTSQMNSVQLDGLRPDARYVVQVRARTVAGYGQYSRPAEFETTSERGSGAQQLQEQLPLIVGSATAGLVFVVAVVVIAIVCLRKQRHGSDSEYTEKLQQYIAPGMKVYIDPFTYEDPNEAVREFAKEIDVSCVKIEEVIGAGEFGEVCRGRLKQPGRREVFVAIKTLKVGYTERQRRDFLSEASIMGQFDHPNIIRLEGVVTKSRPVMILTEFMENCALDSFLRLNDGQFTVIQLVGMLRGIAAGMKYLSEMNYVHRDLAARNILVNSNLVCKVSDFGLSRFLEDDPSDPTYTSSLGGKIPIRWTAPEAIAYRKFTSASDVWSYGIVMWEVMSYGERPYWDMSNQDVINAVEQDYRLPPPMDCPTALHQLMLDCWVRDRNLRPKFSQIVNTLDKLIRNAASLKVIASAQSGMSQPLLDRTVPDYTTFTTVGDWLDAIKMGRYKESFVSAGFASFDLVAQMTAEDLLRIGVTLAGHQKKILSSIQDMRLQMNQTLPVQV

[3] = target: T2, Ephrin type-B receptor 3 (Homo sapiens); conditions: at 1 µM
[4] = target: T3, Ephrin type-B receptor 4 (Homo sapiens) (UniProt P54760); conditions: at 0.1 µM
T3 sequence (whole entry): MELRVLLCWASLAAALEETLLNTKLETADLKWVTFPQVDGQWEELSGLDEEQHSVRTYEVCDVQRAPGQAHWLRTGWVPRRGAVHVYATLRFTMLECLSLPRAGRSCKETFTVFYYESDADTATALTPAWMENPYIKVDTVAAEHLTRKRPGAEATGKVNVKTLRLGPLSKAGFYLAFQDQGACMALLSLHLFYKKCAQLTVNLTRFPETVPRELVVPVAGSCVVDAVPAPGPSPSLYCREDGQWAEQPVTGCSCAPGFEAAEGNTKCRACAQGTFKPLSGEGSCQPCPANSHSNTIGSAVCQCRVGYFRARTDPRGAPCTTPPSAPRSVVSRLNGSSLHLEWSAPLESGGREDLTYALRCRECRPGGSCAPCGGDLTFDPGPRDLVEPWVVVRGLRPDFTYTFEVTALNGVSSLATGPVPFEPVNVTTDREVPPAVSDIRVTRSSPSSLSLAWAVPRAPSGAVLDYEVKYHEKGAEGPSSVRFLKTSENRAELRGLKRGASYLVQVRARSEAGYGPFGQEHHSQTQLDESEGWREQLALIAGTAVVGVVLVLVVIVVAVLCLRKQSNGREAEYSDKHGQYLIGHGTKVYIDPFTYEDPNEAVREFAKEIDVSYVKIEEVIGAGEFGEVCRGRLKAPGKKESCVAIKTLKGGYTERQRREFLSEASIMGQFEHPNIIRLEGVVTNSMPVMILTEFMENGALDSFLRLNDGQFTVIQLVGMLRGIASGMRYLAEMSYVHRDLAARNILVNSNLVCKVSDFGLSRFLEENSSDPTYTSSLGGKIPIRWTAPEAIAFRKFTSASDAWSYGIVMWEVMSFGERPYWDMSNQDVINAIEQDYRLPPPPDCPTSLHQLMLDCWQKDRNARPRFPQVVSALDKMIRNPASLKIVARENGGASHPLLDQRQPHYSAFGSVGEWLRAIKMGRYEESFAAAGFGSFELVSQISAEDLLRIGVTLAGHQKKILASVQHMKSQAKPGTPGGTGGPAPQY

[5] = target: T3, Ephrin type-B receptor 4 (Homo sapiens); conditions: at 1 µM
[6] = target: Receptor tyrosine-protein kinase erbB-2 (Homo sapiens) (UniProt P04626); conditions: at 0.1 µM
Receptor tyrosine-protein kinase erbB-2 (Homo sapiens), sequence (P04626 whole entry): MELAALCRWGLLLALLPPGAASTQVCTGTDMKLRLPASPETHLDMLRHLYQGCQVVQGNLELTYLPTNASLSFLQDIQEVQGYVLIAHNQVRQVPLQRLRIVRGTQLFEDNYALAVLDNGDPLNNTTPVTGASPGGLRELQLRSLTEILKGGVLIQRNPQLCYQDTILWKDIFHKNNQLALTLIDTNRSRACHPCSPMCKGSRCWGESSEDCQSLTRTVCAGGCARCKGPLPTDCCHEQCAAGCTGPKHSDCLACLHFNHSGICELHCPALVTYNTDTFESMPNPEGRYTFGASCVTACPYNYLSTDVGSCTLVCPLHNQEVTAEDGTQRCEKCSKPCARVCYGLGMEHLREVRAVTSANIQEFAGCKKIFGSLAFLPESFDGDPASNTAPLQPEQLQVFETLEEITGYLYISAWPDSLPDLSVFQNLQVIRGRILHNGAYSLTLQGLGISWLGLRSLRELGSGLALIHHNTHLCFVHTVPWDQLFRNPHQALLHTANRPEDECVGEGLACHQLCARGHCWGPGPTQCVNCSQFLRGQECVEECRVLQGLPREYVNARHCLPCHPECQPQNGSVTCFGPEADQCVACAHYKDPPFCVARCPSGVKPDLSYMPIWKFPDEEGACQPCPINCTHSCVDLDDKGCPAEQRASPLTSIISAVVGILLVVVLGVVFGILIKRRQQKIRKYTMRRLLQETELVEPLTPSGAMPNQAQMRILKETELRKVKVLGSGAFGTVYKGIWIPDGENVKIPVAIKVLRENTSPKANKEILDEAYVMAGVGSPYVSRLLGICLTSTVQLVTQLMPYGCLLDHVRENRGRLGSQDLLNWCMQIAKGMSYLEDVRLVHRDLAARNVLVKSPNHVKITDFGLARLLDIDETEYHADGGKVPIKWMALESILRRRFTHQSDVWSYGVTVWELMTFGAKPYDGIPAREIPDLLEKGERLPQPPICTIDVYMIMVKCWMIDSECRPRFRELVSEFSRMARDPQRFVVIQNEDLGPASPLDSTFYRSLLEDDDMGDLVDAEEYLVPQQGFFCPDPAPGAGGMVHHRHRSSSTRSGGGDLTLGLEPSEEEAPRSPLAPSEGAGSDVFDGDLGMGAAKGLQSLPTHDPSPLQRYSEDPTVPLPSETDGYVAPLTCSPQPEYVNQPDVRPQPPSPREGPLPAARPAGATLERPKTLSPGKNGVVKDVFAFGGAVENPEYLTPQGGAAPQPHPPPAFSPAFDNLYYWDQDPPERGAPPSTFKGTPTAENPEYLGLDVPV

[7] = target: Receptor tyrosine-protein kinase erbB-2 (Homo sapiens) (UniProt P04626); conditions: at 1 µM
[8] = target: Receptor tyrosine-protein kinase erbB-4 (Homo sapiens) (UniProt Q15303); conditions: at 0.1 µM
[9] = target: Receptor tyrosine-protein kinase erbB-4 (Homo sapiens) (UniProt Q15303); conditions: at 1 µM
[10] = target: Tyrosine-protein kinase Fer (Homo sapiens) (UniProt P16591); conditions: at 0.1 µM
Tyrosine-protein kinase Fer (Homo sapiens), sequence (P16591 whole entry, looked up): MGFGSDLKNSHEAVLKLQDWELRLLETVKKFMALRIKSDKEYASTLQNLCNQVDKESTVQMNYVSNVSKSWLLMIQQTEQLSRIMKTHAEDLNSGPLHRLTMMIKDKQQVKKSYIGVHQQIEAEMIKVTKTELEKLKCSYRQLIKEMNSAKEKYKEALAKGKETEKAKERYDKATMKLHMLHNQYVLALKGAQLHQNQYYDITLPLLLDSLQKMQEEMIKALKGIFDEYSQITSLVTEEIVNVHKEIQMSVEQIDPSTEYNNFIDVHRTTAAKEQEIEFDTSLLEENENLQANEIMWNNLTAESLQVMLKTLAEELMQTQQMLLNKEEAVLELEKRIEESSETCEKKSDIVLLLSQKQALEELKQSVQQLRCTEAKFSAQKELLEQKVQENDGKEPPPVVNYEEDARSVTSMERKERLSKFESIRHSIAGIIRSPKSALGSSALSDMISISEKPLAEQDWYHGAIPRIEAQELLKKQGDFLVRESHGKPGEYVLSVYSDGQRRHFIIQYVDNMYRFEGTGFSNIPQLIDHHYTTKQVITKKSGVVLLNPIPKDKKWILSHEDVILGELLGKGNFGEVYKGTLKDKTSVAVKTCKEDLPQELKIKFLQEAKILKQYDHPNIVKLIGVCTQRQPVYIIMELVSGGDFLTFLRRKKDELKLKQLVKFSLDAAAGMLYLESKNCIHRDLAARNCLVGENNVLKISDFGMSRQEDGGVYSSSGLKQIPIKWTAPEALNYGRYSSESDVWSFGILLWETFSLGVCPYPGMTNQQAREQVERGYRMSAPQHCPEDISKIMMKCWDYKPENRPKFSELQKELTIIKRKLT

[11] = target: Tyrosine-protein kinase Fer (Homo sapiens) (UniProt P16591); conditions: at 1 µM
[12] = target: Tyrosine-protein kinase Fes/Fps (Homo sapiens) (UniProt P07332); conditions: at 0.1 µM
Tyrosine-protein kinase Fes/Fps (Homo sapiens), sequence (P07332 whole entry): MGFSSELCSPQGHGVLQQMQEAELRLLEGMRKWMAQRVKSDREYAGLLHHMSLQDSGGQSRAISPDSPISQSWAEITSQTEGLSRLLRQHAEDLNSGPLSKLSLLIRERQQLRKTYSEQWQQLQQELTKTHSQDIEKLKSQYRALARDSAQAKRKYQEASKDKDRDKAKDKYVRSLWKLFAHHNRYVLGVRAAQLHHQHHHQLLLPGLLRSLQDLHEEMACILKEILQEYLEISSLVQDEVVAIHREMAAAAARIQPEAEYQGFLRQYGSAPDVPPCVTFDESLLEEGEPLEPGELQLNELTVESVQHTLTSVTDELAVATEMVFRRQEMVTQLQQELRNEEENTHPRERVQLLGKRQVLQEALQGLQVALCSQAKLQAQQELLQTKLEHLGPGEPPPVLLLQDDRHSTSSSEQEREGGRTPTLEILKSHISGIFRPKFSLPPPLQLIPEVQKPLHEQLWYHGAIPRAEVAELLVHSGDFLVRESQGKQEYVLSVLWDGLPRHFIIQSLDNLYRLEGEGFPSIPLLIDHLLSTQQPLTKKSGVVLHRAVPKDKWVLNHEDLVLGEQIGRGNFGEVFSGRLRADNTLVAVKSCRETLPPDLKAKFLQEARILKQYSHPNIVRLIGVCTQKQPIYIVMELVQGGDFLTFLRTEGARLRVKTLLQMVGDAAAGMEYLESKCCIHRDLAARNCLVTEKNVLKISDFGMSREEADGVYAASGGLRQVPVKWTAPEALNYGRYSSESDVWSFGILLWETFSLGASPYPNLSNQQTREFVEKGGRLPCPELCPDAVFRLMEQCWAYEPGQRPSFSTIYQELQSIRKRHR

[13] = target: Tyrosine-protein kinase Fes/Fps (Homo sapiens) (UniProt P07332); conditions: at 1 µM
[14] = target: Fibroblast growth factor receptor 1 (Homo sapiens) (UniProt P11362); conditions: at 0.1 µM
Fibroblast growth factor receptor 1 (Homo sapiens), sequence (P11362 22-822 limits assumed): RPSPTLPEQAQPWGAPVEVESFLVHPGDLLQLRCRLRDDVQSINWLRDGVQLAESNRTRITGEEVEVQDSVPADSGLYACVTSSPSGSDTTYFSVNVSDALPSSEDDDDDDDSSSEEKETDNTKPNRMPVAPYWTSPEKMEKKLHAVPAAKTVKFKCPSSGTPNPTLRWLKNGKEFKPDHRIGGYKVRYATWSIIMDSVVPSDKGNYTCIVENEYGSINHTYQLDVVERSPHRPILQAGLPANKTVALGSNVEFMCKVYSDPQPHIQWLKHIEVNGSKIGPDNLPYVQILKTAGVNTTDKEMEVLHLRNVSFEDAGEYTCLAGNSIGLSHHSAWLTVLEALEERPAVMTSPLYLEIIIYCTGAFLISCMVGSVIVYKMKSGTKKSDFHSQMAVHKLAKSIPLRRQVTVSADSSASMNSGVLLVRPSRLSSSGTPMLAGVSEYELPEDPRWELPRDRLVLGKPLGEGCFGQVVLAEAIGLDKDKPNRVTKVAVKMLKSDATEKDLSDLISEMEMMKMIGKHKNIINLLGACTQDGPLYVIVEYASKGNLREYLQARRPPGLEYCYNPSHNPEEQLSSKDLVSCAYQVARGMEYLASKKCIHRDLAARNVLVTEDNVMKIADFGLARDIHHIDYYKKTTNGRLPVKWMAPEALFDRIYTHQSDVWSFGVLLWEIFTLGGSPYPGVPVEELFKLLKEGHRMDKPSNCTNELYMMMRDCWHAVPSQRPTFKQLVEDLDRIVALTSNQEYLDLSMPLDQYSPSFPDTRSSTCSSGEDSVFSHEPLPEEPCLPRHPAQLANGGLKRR

[15] = target: Fibroblast growth factor receptor 1 (Homo sapiens) (UniProt P11362); conditions: at 1 µM
[16] = target: Fibroblast growth factor receptor 2 (Homo sapiens) (UniProt P21802); conditions: at 0.1 µM
[17] = target: Fibroblast growth factor receptor 2 (Homo sapiens) (UniProt P21802); conditions: at 1 µM
[18] = target: Fibroblast growth factor receptor 3 (Homo sapiens) (UniProt P22607); conditions: at 0.1 µM
[19] = target: Fibroblast growth factor receptor 3 (Homo sapiens) (UniProt P22607); conditions: at 1 µM
[20] = target: Fibroblast growth factor receptor 4 (Homo sapiens) (UniProt P22455); conditions: at 0.1 µM;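 also: values are mean percent inhibition of FGFR4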
Fibroblast growth factor receptor 4 (Homo sapiens), sequence (P22455 22-802 limits assumed): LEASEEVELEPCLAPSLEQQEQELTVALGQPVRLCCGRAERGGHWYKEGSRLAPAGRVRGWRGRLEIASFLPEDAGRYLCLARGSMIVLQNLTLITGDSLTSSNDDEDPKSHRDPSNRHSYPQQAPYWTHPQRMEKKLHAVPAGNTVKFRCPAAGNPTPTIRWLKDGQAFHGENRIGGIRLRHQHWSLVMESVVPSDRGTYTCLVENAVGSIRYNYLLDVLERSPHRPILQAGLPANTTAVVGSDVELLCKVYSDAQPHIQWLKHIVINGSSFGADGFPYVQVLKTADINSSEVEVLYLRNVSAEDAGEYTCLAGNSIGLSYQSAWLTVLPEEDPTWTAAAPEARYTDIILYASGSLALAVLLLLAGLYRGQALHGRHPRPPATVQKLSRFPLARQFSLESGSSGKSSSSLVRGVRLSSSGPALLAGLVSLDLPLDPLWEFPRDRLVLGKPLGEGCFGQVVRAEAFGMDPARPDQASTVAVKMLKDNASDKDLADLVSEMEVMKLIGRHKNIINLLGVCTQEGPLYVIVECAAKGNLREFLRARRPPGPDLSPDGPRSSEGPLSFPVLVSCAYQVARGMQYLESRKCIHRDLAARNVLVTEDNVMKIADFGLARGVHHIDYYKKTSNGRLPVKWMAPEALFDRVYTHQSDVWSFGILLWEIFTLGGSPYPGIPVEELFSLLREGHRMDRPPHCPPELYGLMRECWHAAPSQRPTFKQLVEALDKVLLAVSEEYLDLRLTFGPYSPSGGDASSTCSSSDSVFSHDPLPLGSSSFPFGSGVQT

SMILES	inhibition [1] [%]	inhibition [2] [%]	inhibition [3] [%]	inhibition [4] [%]	inhibition [5] [%]	inhibition [6] [%]	inhibition [7] [%]	inhibition [8] [%]	inhibition [9] [%]	inhibition [10] [%]	inhibition [11] [%]	inhibition [12] [%]	inhibition [13] [%]	inhibition [14] [%]	inhibition [15] [%]	inhibition [16] [%]	inhibition [17] [%]	inhibition [18] [%]	inhibition [19] [%]	inhibition [20] [%]
CC1=C(C(=O)Nc2ccc3[nH]ncc3c2)C(c2ccc(F)cc2)NC(=O)N1 (stereo not given)	5.02	3.4	1.2	-1.65	0.92	-0.29	-0.74	4.16	5.19	0.09	2.17	0.59	0.3	-0.9	6.58	3.51	18.4	4.3	14.7	1.22
Cc1ccc(NC(=O)c2ccnc(N3CCCC3)c2)cc1-c1ccc(C(=O)NCC2CC2)cc1	6.65	1.72	-1.41	-3.04	-2.95	2.34	-3.44	6.37	5.79	0.77	1.67	5.28	5.19	-1.44	2.19	1.81	7.09	6.97	4.11	-8.29
Fc1cccc(COc2ccc(Nc3ncnc4sc(-c5cccs5)cc34)cc2Cl)c1	2.33	0.38	2.19	1.37	1.29	1.07	3.46	5.25	31.8	5.4	9.05	0.45	0.01	4.36	5.02	2.92	3.32	0.4	6.81	0.35
